{
  "source": "PubChem BioAssay (Tox21)",
  "note": "Results filed as inconclusive are left out. Values without a mark were called inactive. The source made the active and inactive calls. Calls come from the whole dose curve; as a rule, active = well fitted cell-killing curve with a large enough effect in the repeat runs; inconclusive = weak or mixed curves, or effect the other way; inactive = flat fitted curve, though single readings scatter. % is set by controls: 0 for no effect and ±100 for the full control effect; potency is the fitted concentration of half-maximal effect.",
  "data": [
    {"assay": "qHTS RealTime-Glo MT Cell Viability Assay in HepG2 cells - 0 hour (AID 1224889); note: nearly all actives have a fitted effect of over 50% in size", "conditions": "RealTime-Glo luminescence; series mostly up to 76.8 µM; activity change, negative = cytotoxicity: at the top concentration", "excerpt": "U.S. Tox21 Program National Center for Advancing Translational Sciences [NCATS] NIH Chemical Genomics Center [NCGC] U.S. Environmental Protection Agency [EPA] National Institutes of Environmental Health Sciences [NIEHS] National Toxicology Program [NTP] U.S. Food and Drug Administration [FDA] Tox21 Assay Overview: Measure of cell viability is critical in the cell-base assay. Analysis of cell viability is necessary for the characterization of cell responses to cytotoxic drugs and environmental stress. A RealTime-Glo MT Cell Viability Assay to monitor cell viability in real time of continues cell culture during 40 hours of compound treatment was used to screen Tox21 10K library compounds in HepG2 cells. The RealTime-Glo MT Cell Viability Assay is a nonlytic, homogeneous, bioluminescent method to measure cell viability in real time using a simple, plate-based method. The assay involves adding NanoLuc luciferase and a cell-permeant prosubstrate to cells in culture. Viable cells reduce the proprietary prosubstrate to generate a substrate for NanoLuc luciferase. This substrate diffuses from cells into the surrounding culture medium, where it is rapidly used by the NanoLuc Enzyme to produce a luminescent signal. The signal correlates with the number of viable cells, making the assay well suited for cytotoxicity studies.\nTox21 Assay Protocol Summary: The mixture of HepG2 cell suspension and reagents were dispensed at 600cells/6 ul/well in 1536-well tissue culture treated black solid bottom plates using a Multidrop dispenser. After the assay plates were incubated at a 37 C/5% CO2 incubator for 5 hours, 23 nL of compounds dissolved in DMSO, positive and negative controls was transferred to the assay plate by a pintool work station. The plates were incubated at 37 C for 40 hours. The luminescence intensity were measured at 0h, 8h, 16h, 24h, 32h and 40h time points using ViewLux plate reader during compound treatment.", "values": [
      {"compound": "CN(C)CCOCCO", "activity change, negative = cytotoxicity": "-1.02%"},
      {"compound": "CC(C)C(=O)OCCc1ccccc1", "activity change, negative = cytotoxicity": "9.46%"},
      {"compound": "NCCN1CCOCC1", "activity change, negative = cytotoxicity": "-1.1%"},
      {"compound": "Nc1ccc([N+](=O)[O-])c(N)c1", "activity change, negative = cytotoxicity": "-0.133%"},
      {"compound": "Oc1ccccc1-c1nnco1", "activity change, negative = cytotoxicity": "1.07% [at 35.3 µM]"},
      {"compound": "COc1ccc2c(c1)C(=O)N(CCc1ccc(S(=O)(=O)NC(=O)NC3CCCCC3)cc1)C(=O)C2(C)C", "activity change, negative = cytotoxicity": "-14% [at 35.3 µM]"},
      {"compound": "BrCc1cccc(Oc2ccccc2)c1", "activity change, negative = cytotoxicity": "-6.5%"},
      {"compound": "O=S(O)(O)=S", "activity change, negative = cytotoxicity": "-0.126% [at 6.97 µM]"},
      {"compound": "COCCOCCOCCOCCOCCO", "activity change, negative = cytotoxicity": "1.29%"},
      {"compound": "COc1cc(C(=S)N2CCOCC2)cc(OC)c1OC", "activity change, negative = cytotoxicity": "-8.83% [at 35.3 µM]"},
      {"compound": "O=C(NCCc1c[nH]c2ccccc12)c1cccnc1", "activity change, negative = cytotoxicity": "-0.345% [at 35.3 µM]"},
      {"compound": "Cc1ccc(C=O)cc1C", "activity change, negative = cytotoxicity": "-0.598%"},
      {"compound": "OCCC(F)(F)C(F)(F)C(F)(F)C(F)(F)C(F)(F)C(F)(F)C(F)(F)C(F)(F)F", "activity change, negative = cytotoxicity": "-16.2%"},
      {"compound": "CCOC(=O)/C=C/c1ccccc1", "activity change, negative = cytotoxicity": "5.65%"},
      {"compound": "O=C(CCNNC(=O)c1ccncc1)NCc1ccccc1", "activity change, negative = cytotoxicity": "2.78% [at 35.3 µM]"},
      {"compound": "CC(C)NCC(O)COc1cccc2[nH]ccc12", "note": "(stereo not given)", "activity change, negative = cytotoxicity": "-3.25% [at 35.3 µM]"},
      {"compound": "Cc1ccccc1OCC(O)CO", "note": "(stereo not given)", "activity change, negative = cytotoxicity": "-1.49% [at 35.3 µM]"},
      {"compound": "CN(C)c1ccc(C=O)cc1", "activity change, negative = cytotoxicity": "-0.565%"},
      {"compound": "COc1cc2c(cc1OC)C(=O)CC2", "activity change, negative = cytotoxicity": "0.214% [at 35.3 µM]"},
      {"compound": "C=C(C)C(=O)OCCN(CC)CC", "activity change, negative = cytotoxicity": "3.22%"},
      {"compound": "CC(C)C[C@H](NC(=O)CNC(=O)[C@H](Cc1ccc(O)cc1)NC(=O)[C@H](CO)NC(=O)[C@H](Cc1c[nH]c2ccccc12)NC(=O)[C@H](Cc1cnc[nH]1)NC(=O)[C@@H]1CCC(=O)N1)C(=O)N[C@@H](CCCN=C(N)N)C(=O)N1CCC[C@H]1C(=O)NCC(N)=O", "note": "(stereo in doubt)", "activity change, negative = cytotoxicity": "-3.58% [at 35.3 µM]"},
      {"compound": "CCCCCCOC(=O)CC", "activity change, negative = cytotoxicity": "5.57%"},
      {"compound": "O=C1O[C@@H]2[C@@H](O)[C@H](O)O[C@@H]2[C@H]1O", "activity change, negative = cytotoxicity": "9.94%"},
      {"compound": "CC(N)C(=O)OC(C)(C)Cc1ccc(Cl)cc1", "note": "(stereo not given)", "activity change, negative = cytotoxicity": "0.0643% [at 35.3 µM]"},
      {"compound": "COc1cc2c(cc1OC)[C@@H]1CC(=O)[C@@H](CC(C)C)CN1CC2", "activity change, negative = cytotoxicity": "-13.2% [at 35.3 µM]"},
      {"compound": "NS(=O)(=O)c1cc2c(cc1Cl)CN(C1CCCCC1)C2=O", "activity change, negative = cytotoxicity": "4.23% [at 35.3 µM]"},
      {"compound": "C=C(C)C1CCC(C)(O)CC1", "note": "(stereo not given)", "activity change, negative = cytotoxicity": "-1.78%"},
      {"compound": "CC(S)C(=O)NCC(=O)O", "note": "(stereo not given)", "activity change, negative = cytotoxicity": "-1.35% [at 35.3 µM]"},
      {"compound": "NS(=O)(=O)c1ccc(NC(=O)CCC(=O)O)cc1", "activity change, negative = cytotoxicity": "0.762% [at 35.3 µM]"},
      {"compound": "O=S(=O)(O)CCN1CCN(CCO)CC1", "activity change, negative = cytotoxicity": "4.16%"},
      {"compound": "COCCOC(=O)C1=C(C)NC(C)=C(C(=O)OC(C)C)C1c1cccc([N+](=O)[O-])c1", "note": "(stereo not given)", "Potency": "601 nM (active)"},
      {"compound": "N#Cc1ccc(C(=O)O)cc1", "activity change, negative = cytotoxicity": "3.71%"},
      {"compound": "CCCCCCCCCCCCCC", "activity change, negative = cytotoxicity": "-3.93%"},
      {"compound": "CC(C(=O)O)c1ccc2c(c1)CC(=O)c1ccccc1S2", "note": "(stereo not given)", "activity change, negative = cytotoxicity": "-17.3% [at 35.3 µM]"},
      {"compound": "C[C@@H](Oc1ccc(CNC(=O)c2cccnc2Oc2ccc3c(c2)OCO3)c(F)c1)C(=O)O", "activity change, negative = cytotoxicity": "-18%"},
      {"compound": "Cc1cccc(C)c1OCC(C)N", "note": "(stereo not given)", "activity change, negative = cytotoxicity": "14.1% [at 35.3 µM]"},
      {"compound": "CC/C=C\\CC1=C(C)CCC1=O", "activity change, negative = cytotoxicity": "-2.42%"},
      {"compound": "COc1ccc(-c2cc(=O)c3c(O)cc(O[C@@H]4O[C@H](CO[C@@H]5O[C@@H](C)[C@H](O)[C@@H](O)[C@H]5O)[C@@H](O)[C@H](O)[C@H]4O)cc3o2)cc1O", "activity change, negative = cytotoxicity": "8.31% [at 35.3 µM]"},
      {"compound": "CCCCCCCCSCC", "activity change, negative = cytotoxicity": "0.0684%"},
      {"compound": "Cc1ccccc1C(=O)Nc1ccc(C(=O)N2CCCC(N(C)C)c3ccccc32)cc1", "note": "(stereo not given)", "activity change, negative = cytotoxicity": "16.6% [at 35.3 µM]"}
    ]}
  ]
}
